Screening data deposited in PubChem BioAssay by several laboratories.
In the library only some 3.3% were active in any assay of this set; here they are far more common.
Mcl1-Bid inh: Mcl-1/Bid interaction inhibition; TR-FRET Mcl-1/Bid-Dy647 peptide binding, 1536-well; 220,000 compounds, 0.97% hits; AID 1021; inhibition, % at 21.7 µM;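 active = compounds that cut the binding signal by more than half at the single screening dose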;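 also: His-tagged Mcl-1 with europium anti-His antibody binding Bid BH3 peptide; 0% = Mcl-1 plus peptide wells and 100% = peptide-only wells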
Mcl1 Noxa PPI: disrupts binding of human Mcl-1 to Noxa peptide | Q07820 | TR-FRET Mcl-1/Noxa peptide binding, 2 h | inhibition, % at 21.7 µM | 220,000 compounds, 1.5% hits | AID 1022;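 active = compounds that cut the protein-peptide binding signal by more than 50% relative to plate controls in a single-dose test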;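 also: His-tagged Mcl-1 with rhodamine Noxa BH3 peptide and terbium anti-His antibody; 0% = Mcl-1 plus Noxa peptide wells and 100% = peptide-only wells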
eIF4E 4G PPI: eIF4E/eIF4G interaction inhibition in translation initiation | P63073+Q04637 | AID 782 | 220,000 compounds, 0.37% hits | inhibition, % at 21.7 µM | TR-FRET eIF4E-eIF4GI(517-606) binding, 2 h;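 also: 0% = full FRET control wells and 100% = background wells lacking eIF4GI fragment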
14-3-3 Bad PPI: disrupts binding of bovine 14-3-3 zeta to phospho-Bad peptide; inhibition, % at 21.7 µM; TR-FRET 14-3-3zeta/Dy647-pBad peptide displacement, 1 h; 220,000 compounds, 0.71% hits; P63103;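 active = inhibition above about 70%, limit read from the data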;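 also: 0% = full 14-3-3 plus peptide FRET controls and 100% = background without 14-3-3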
Target sequence (P63103 whole entry, looked up): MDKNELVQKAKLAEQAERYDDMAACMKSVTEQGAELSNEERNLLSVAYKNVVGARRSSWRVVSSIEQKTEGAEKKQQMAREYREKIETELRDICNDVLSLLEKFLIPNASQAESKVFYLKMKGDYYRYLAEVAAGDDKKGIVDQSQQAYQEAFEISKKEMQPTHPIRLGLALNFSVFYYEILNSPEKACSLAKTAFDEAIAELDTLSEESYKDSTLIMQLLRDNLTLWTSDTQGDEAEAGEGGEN
Mcl-1 Bim block: inhibitors of Bim-Mcl-1 interaction, human. inhibition, % at 10 µM. Bead-based flow cytometry, Bim peptide-Mcl-1 binding. Q07820. 190,000 compounds, 0.1% hits; in the data active = inhibition above about 40%;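 also: 0% = no compound tracer wells and 100% = peptide blocker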
NCF1 inh: blocks human p47phox regulatory protein of NADPH oxidases | inhibition, % at 24.7 µM | 220,000 compounds, 0.53% hits | AID 1274 | p47phox/p22phox peptide binding, fluorescence polarization, 2 h;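 also: 0% = p47phox with labelled peptide and 100% = labelled peptide alone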
Target sequence (P14598 whole entry, looked up): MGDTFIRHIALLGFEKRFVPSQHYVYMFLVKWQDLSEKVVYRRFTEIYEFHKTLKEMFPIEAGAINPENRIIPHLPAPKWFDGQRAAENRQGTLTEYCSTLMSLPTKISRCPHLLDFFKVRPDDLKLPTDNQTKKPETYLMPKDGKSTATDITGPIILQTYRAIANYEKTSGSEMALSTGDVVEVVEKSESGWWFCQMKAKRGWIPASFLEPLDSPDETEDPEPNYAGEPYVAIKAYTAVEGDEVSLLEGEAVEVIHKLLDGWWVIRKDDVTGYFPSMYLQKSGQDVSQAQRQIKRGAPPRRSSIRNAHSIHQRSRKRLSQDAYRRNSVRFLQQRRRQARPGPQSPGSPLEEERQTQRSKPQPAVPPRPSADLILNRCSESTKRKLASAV
Active calls of the source: *; / = no result shown.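 The calls were made as follows, unless noted: active = inhibition above about 30% (limit read from the data); inactive = the rest.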

SMILES	Mcl1-Bid inh	Mcl1 Noxa PPI	eIF4E 4G PPI	14-3-3 Bad PPI	Mcl-1 Bim block	NCF1 inh
Cc1ccc(NC(=O)C2CC(=O)N(Cc3ccco3)C2)cc1 (centres undefined)	-17.2	-0.3	3.1	-2.9	/	-2.8
Cc1ccc(-c2nc(NC(=O)c3cc(C(C)(C)C)nn3C)sc2C)cc1Cl	3.6	-1.4	1.5	0.4	/	0.9
COc1cc2nc(CN3CCN(C(c4ccccc4)c4ccccc4)CC3)[nH]c(=O)c2cc1OC	-53.1	-22.6	-0.5	4.0	/	63.0*
CN(C)c1ccc(/C=C2\C(=N)N3C(=NC2=O)Sc2cc(S(C)(=O)=O)ccc23)cc1	63.6*	59.9*	-13.5	37.4	/	-60.1
COc1ccc(-c2nc(-c3ccc(Br)cc3)no2)c(OC)c1	9.6	-4.5	31.7*	16.3	-1.0	-13.8
O=C(NC1=NCCS1)C12CC3CC(CC(C3)C1)C2	-8.3	19.0	-1.6	-8.3	0.0	-1.7
CC(=O)N1CCN(c2ccc(S(C)(=O)=O)cc2[N+](=O)[O-])CC1	-13.6	2.4	-2.3	-7.3	0.0	14.0
CC1(c2ccccc2)NC(=O)N(CC(=O)Nc2ccc3c(c2)OCO3)C1=O (centres undefined)	-8.8	14.2	0.8	-2.9	-1.0	-1.2
CC(=O)c1ccc(NC(=O)C2CC(c3ccc(F)cc3)=NO2)cc1 (centres undefined)	-4.6	19.7	0.6	-5.4	-2.0	6.2
CCC(=O)Oc1ccc(C(=O)Nc2c[nH]c(=O)[nH]c2=O)cc1	-39.2	-1.1	4.7	-0.7	-2.0	6.4
CCN1CCCc2cc(CN(CCN3CCOCC3)C(=S)Nc3ccccc3C)ccc21	-99.1	71.9*	0.5	-5.9	-1.0	-14.3
O=C(COC(=O)c1ccc(F)cc1F)Nc1ccc2[nH]c(=O)[nH]c2c1	-0.6	68.8*	5.4	0.4	0.0	-11.6
COc1ccc(OC)c(C(=O)Cn2c3[n+](c4ccc(C(F)(F)F)cc42)CCCCC3)c1	-10.4	3.6	-2.0	-3.8	0.0	-7.6
CCN1CCCc2cc(CN(CCN3CCOCC3)C(=S)Nc3ccccc3OC)ccc21	-60.6	59.7*	5.7	-8.8	-2.0	-6.9
CC1(C)CC2CC(C)(CN2C(=O)c2ccccc2)C1 (centres undefined)	-4.8	-2.5	-1.6	-2.2	1.0	-2.0
CCOC(=O)c1c(C)oc2cc(Br)c(OC(=O)N3CCOCC3)cc12	92.3*	-2.2	-9.4	3.6	-1.0	-0.9
CCCCCOC(=O)CSc1nnc(-c2cc(OC)c(OC)c(OC)c2)o1	-3.3	6.5	2.9	-7.8	-1.0	31.1*
O=C(Cc1cccs1)Nc1ccc(S(=O)(=O)N2CCCCC2)cc1	24.5	65.8*	-0.8	1.0	-2.0	-59.7
COc1cc2c(cc1OC)CN(C(=O)c1sc(-c3cnccn3)nc1C)CC2	6.5	11.7	6.6	1.5	/	-4.4
O=C1COc2ccc(C(=O)COC(=O)c3sc4ccccc4c3Cl)cc2N1	-5.5	26.4	-2.7	-1.3	0.0	0.7
Cc1csc2c(SCC(=O)NNC(=O)C(Cl)Cl)ncnc12	-9.7	-10.6	-3.7	-6.2	/	-45.0
Cc1c(NC(=O)CSc2n[nH]c(=O)n2-c2ccccc2)c(=O)n(-c2ccccc2)n1C	-9.3	27.0	4.5	41.2	-3.0	4.8
S=c1[nH]nc(-c2ccco2)n1/N=C/c1ccccc1Cl	-36.1	44.3	-4.4	-6.4	-5.0	29.1
CCOc1ccc(OCC)c(NC(=O)Cn2c(C)nc3ccccc3c2=O)c1	-14.5	-7.2	3.3	-1.5	-1.0	-4.5
Cc1ccc(S(=O)(=O)Nc2cccc(-c3cn4ccsc4n3)c2)cc1	-8.8	3.6	2.5	-4.7	-3.0	-23.6
SMILES	Mcl1-Bid inh	Mcl1 Noxa PPI	eIF4E 4G PPI	14-3-3 Bad PPI	Mcl-1 Bim block	NCF1 inh
O=C(O)C1CN(C(=O)c2cccc(Br)c2)C1	-36.7	-7.3	-0.6	-3.1	-3.0	4.1
C=CCn1c(SCc2ccccc2Cl)nnc1-c1sc2nc(C)cc(C)c2c1N	-14.8	17.0	-1.4	-2.0	/	-12.2
C#CCOCCOCCOCCNc1nc(N2CCN(C(=O)C(Cc3ccc(O)cc3)n3cc(C(N)CC(C)C)nn3)CC2)nc(N2CCN(C(=O)C(Cc3cc4ccccc4[nH]3)n3cc(C(N)Cc4ccc(O)cc4)nn3)CC2)n1 (centres undefined)	96.3*	36.7	1.2	25.3	-5.0	0.2
Nc1ccc(Nc2nc(-c3ccncc3)cs2)cc1	-91.7	41.9	7.2	-14.4	5.0	-9.9
Nc1c(Cl)ncnc1NCC(O)CO (centres undefined)	9.6	14.4	-7.9	7.1	/	-5.2
COc1ccc(CN2CCCC(C(=O)N3CCCC3)C2)cc1 (centres undefined)	50.0	-16.5	-3.4	44.9	-3.0	-1.7
CCn1nnc(NC(=O)c2cccc(-c3cc4ccccc4oc3=O)c2)n1	-6.9	-15.4	13.0	-5.8	-1.0	-7.1
Cc1ccc(-n2nc(C)c3c(C)c(CCC(=O)NCc4ccccc4)c(C)nc32)cc1	-7.2	-5.5	-2.9	16.5	-4.0	130.4*
O=C(O)c1cc(N2N=C(C(F)(F)F)/C(=C/C=C/c3ccco3)C2=O)ccc1Cl	86.4*	105.5*	20.0	27.3	-4.0	-33.7
CCc1ccc(-n2cccc2/C=C2/C(=N)N3C(=NC2=O)SN=C3S(C)(=O)=O)cc1	-4.2	93.9*	20.7	13.3	2.0	-93.2
O=[N+]([O-])c1ccc(/C=N/n2c(CO)nc3ccccc32)s1	30.3	57.7*	1.2	10.1	-6.0	6.3
CCCc1cc(=O)[nH]c(Nc2cc(OC)ccc2OC)n1	6.5	25.6	-4.9	5.3	-2.0	-12.8
COc1ccc(CN(Cc2cccn2C)C(=O)c2cc3cc(OC)ccc3[nH]2)cc1	-49.9	-34.0	-13.7	-17.8	/	-21.5
Cc1ccc(N2CCN(C(=O)c3ccccc3)CC2)c(C)c1	-7.1	6.0	1.8	7.5	-3.0	91.5*
Cc1ccc(CN2CCSc3sccc3C2=O)cc1	-9.8	12.2	-1.8	-12.6	-1.0	-2.5
S=C1NC[C@H](CC2CCCCC2)N1CCCCC1CCCCC1	-37.5	17.2	30.7*	-0.9	/	-7.6
CC(C)(C)n1nnnc1C(c1ccccc1)N1CCc2ccccc2C1 (centres undefined)	-19.9	-3.9	-6.2	-3.6	-2.0	-10.6
CCOc1ccc(CN2CCN(C(=O)c3cccc(F)c3)CC2)cc1	65.9*	36.4	4.2	72.1*	0.0	-0.3
CCC1=NN2C(=N)/C(=C\c3cccn3-c3ccc(Cl)cc3)C(=O)N=C2S1	-24.6	19.9	1.0	-2.5	0.0	-1.9
CC(=O)N(/N=C/c1cccc(C)c1)c1nc(-c2ccc(Br)cc2)cs1	99.0*	2.3	-18.8	-13.7	-2.0	-6.9
CSc1nc2ccc3nc(NC(=O)c4ccccc4)sc3c2s1	54.8*	29.1	0.3	21.1	0.0	0.3
CC1CCCC(NC(=O)COC(=O)c2ccccc2NC(=O)c2ccco2)C1C (centres undefined)	-11.8	-5.3	0.0	-4.9	0.0	-25.6
Cc1nn(Cc2ccc(Cl)cc2)c(C)c1NC(=O)CSc1nc2c(c(C(F)(F)F)n1)CCc1ccccc1-2	41.7	-9.6	0.6	34.7	0.0	44.9*
CCC1=NN2C(=N)/C(=C\c3cccn3-c3ccc(C)c(C)c3)C(=O)N=C2S1	-36.8	12.4	-3.6	-11.9	0.0	-30.7
